Drawing on PubChem BioAssay (Tox21), this text covers Potency for 40 molecules.

Records with an inconclusive call do not appear. Where a call stands in place of a potency, no number is given. Activity calls are given as the source filed them. Calls follow the shape of the dose curve; as a rule, active = well fitted activation curve with a large enough effect in the signal ratio in the repeat runs, with a control signal flat (not every such curve was filed as active); inconclusive = weak or mixed curves; inactive = flat fitted curve, though single readings scatter; the % refers to the signal ratio.

A short description of the experiment: qHTS assay for small molecule activators of the heat shock response signaling pathway (AID 743210). The conditions noted are these: HeLa HSE-bla reporter, beta-lactamase ratio, 5 h; series mostly up to 62.6 µM. The source says:
U.S. Tox21 Program National Center for Advancing Translational Sciences [NCATS] NIH Chemical Genomics Center [NCGC] U.S. Environmental Protection Agency [EPA] National Institutes of Environmental Health Sciences [NIEHS] National Toxicology Program [NTP] U.S. Food and Drug Administration [FDA] Tox21 Assay Overview: Various chemicals, environmental and physiological stress conditions may lead to the activation of heat shock response/ unfolded protein response (HSR/UPR). There are three heat shock transcription factors (HSFs) (HSF-1, -2, and -4) mediating transcriptional regulation of the human HSR. To identify the compounds that activate HSR signaling, HSE-bla HeLa cell line (Invitrogen, Carlsbad, CA, USA) containing a beta-lactamase reporter gene under the control of the heat shock response elements was used to screen the Tox21 10K compound library.
Tox21 Assay Protocol Summary: The CellSensor HSE-bla HeLa cells (Invitrogen, Carlsbad, CA, USA) were dispensed at 1500 cells/6uL/well into 1536-well black wall/clear bottom plates using a Multidrop combi (Thermo Fisher Scientific, Waltham, MA) dispenser. After the assay plates were incubated at 37 C and 5% CO2 overnight, 23 nL of compounds dissolved in DMSO, positive controls or DMSO only was transferred to the assay plate by a Pintool station (Kalypsys, San Diego, CA). The plates were incubated at 37 C for 5 h. After 1 uL of LiveBLAzerTM B/G FRET substrate was added using a Flying Reagent Dispenser (Beckman Coulter, Indianapolis, IN, USA), the plates were incubated at room temperature for 2.5 h, and fluorescence intensity was measured by an Envision plate reader (PerkinElmer, Shelton, CT).
Consider `C[N+](C)(C)CC1CO1` (stereo not given), for which the Potency entry is “inactive”.

For `CCC(C)(C)O`, the Potency entry is “inactive”.

For the molecule `CC(Cc1ccccc1)NCc1ccccc1Cl` (stereo not given), the Potency entry is “inactive”.

On to `C=CCOCC1CO1` (stereo not given), for which the Potency entry is “inactive”.

Turning to `CCOP(=S)(OCC)Oc1ccc(S(C)=O)cc1` (stereo not given), the Potency result was “inactive”.

Consider `CCOC(=O)C1OC1(C)c1ccccc1` (stereo not given), for which the Potency result was “inactive”.

Take `C[C@@H]1C[C@@H]([C@H](O)CC2CC(=O)NC(=O)C2)C(=O)[C@@H](C)C1`: the Potency result is “inactive”.

For `Cc1cnc(C2=NC(C)(C(C)C)C(=O)N2)c(C(=O)O)c1` (stereo not given), the Potency result is “inactive”.

Take `CCCCCBr`: the Potency result was “inactive”.

In the case of `O=C1CC[C@@]2(O)[C@H]3Cc4ccc(O)c5c4[C@@]2(CCN3CC2CC2)[C@H]1O5`, the Potency entry was “inactive”.

As for `CN[C@@H](C)[C@H](O)c1ccccc1`, the Potency result was “inactive”.

With `CC(O)CN1CCN(CC(=O)[O-])CCN(CC(=O)[O-])CCN(CC(=O)[O-])CC1.[Gd+3]` (stereo not given), the Potency result is “inactive”.

Take `CC(=O)OC(c1ccccc1)C(Cl)(Cl)Cl` (stereo not given): the Potency result is “inactive”.

Take `CCOC(=O)NC(O)C(Cl)(Cl)Cl` (stereo not given): the Potency result is “inactive”.

Regarding `Nc1cc(Cl)cc(C(=O)O)c1Cl`, the Potency entry is “inactive”.

As for `CCOP(=S)(S)OCC`, the Potency result was “inactive”.

Turning to `C=CC(=O)OCC`, the Potency entry was “inactive”.

As for `CN(C1CCCCC1)C1CCCCC1`, the Potency entry was “inactive”.

As for `COc1ccc(C(O)(c2cncnc2)C2CC2)cc1` (stereo not given), the Potency entry is “inactive”.

With `O=C(CCl)CCl`, the Potency entry is “inactive”.

In the case of `CC(C)(C)N(NC(=O)c1ccc(Cl)cc1)C(=O)c1ccccc1`, the Potency result was “inactive”.

As to `CCOC(=O)c1cncn1C(C)c1ccccc1` (stereo not given), the Potency result is “inactive”.

On to `COc1cc(C[C@@H](C)N)c(OC)cc1Br`, for which the Potency result was “inactive”.

`CC(C)c1ccc(NC(=O)N(C)C)cc1`: the Potency entry was “inactive”.

Consider `N#CC(C#N)=Cc1ccc(O)c(O)c1`, for which the Potency result was “inactive”.

On to `CC(C)(c1ccccc1)c1cc(-n2nc3ccccc3n2)c(O)c(C(C)(C)c2ccccc2)c1`, for which the Potency entry was “inactive”.

Turning to `CCCCOC(=O)CCC(=O)OCCCC`, the Potency result is “inactive”.

As to `CCCC[P+](CC)(CCCC)CCCC` (tested in a mixture with another compound), the Potency entry was “inactive”.

As for `O=C([O-])c1ccccn1.O=C([O-])c1ccccn1.O=C([O-])c1ccccn1.[Cr+3]`, the Potency entry is “inactive”.

With `CC1(C)CC(=O)CC(C)(C)N1[O]`, the Potency entry is “inactive”.

Turning to `CCCC(C)(COC(N)=O)COC(=O)NC(C)C` (stereo not given), the Potency entry is “inactive”.

Take `CCCCC#N`: the Potency result is “inactive”.

For `N#CC1(N=NC2(C#N)CCCCC2)CCCCC1`, the Potency entry was “inactive”.

Turning to `ClCc1ccccc1Cl`, the Potency entry is “inactive”.

As for `CN(C)N`, the Potency result is “inactive”.

In the case of `CC(Oc1cccc(Cl)c1)C(=O)O` (stereo not given), the Potency result was “inactive”.

On to `CCCCC(CC)COC(=O)c1c(Br)c(Br)c(Br)c(Br)c1C(=O)OCC(CC)CCCC` (stereo not given), for which the Potency entry is “inactive”.

On to `O=C(O)c1ccc(=O)[nH]c1`, for which the Potency entry was “inactive”.

Take `Cc1cccc(C)c1NC1=NCCCS1`: the Potency entry is “inactive”.

With `CCC(C)Cl` (stereo not given), the Potency result is “inactive”.
